LRH-1 inv ag: suppresses constitutive activity of human LRH-1; inhibition, % at 3.6 µM; hit rate 0.13% among 360,000; HEK293T StAR-luciferase reporter, LRH-1 transfected, 24 h;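 active = inhibition above the mean inhibition of all tested compounds plus 3 SD, cut at about 73% in these data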
SRC2 inh: inhibits human steroid receptor coactivator 2. HEK293 GAL4-SRC2 luciferase reporter, luminescence. Q15596. AID 651957. inhibition, % at 9 µM. hit rate 0.17% among 370,000;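 active = inhibition above the mean inhibition of all tested compounds plus 3 SD, set per campaign, cut at about 52% in these data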
NCOA1 inh: inhibitors of human steroid receptor coactivator 1 (SRC1) | Q15788 | AID 588354 | hit rate 0.12% among 360,000 | inhibition, % at 3.6 µM | HEK293 GAL4-SRC1 luciferase reporter, luminescence;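 active = inhibition above the campaign mean plus 3 SD, with each screening campaign given its own cutoff, cut at about 60% in these data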
SRC3 inh: human NCOA3 inhibition; Q9Y6Q9; HEK293 GAL4-SRC3 luciferase reporter, luminescence; inhibition, % at 3.6 µM; hit rate 0.17% among 360,000; AID 588352;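 active = inhibition above a per-campaign cutoff, the mean of all compounds plus 3 SD, cut at about 60% in these data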;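 note: higher means less SRC3-driven luciferase light from the GAL4 reporter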
GalR3 antag: human GalR3 antagonism | O60755 | HEK293 GalR3-CNG cAMP membrane potential fluorescence; galR3 body fused to GalR1 C-terminus | inhibition, % at 3 µM | hit rate 0.44% among 360,000;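 active = inhibition above the screen-wide average plus 3 SD, cut at about 13% in these data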;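 note: forskolin and galanin both at EC90 stimulate the cells; cAMP rise reported by CNG channel membrane potential dye signal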
Target sequence (O60755 1-299 limits assumed): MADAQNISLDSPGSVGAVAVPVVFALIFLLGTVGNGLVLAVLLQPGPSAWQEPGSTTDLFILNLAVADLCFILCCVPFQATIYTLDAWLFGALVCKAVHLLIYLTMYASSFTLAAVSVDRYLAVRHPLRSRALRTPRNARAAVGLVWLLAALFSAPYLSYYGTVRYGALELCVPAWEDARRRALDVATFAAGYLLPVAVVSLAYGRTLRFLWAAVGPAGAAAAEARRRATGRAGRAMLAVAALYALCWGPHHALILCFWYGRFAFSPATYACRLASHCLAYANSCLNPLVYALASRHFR
COUP-TFII inh: inhibitors of human COUP-TFII (NR2F2) | P24468 | HEK293T NGFI-A luciferase reporter, luminescence | inhibition, % at 8.6 µM | hit rate 0.7% among 370,000;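 active = inhibition above a per-plate cutoff, mean inhibition of test wells between control levels plus 3 SD, cut at about 38% in these data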;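 note: cells cotransfected with COUP-TFII expression vector driving the NGFI-A reporter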
GalR3 conf: confirmation of human galanin receptor 3 antagonists | hit rate 59% among 1,600 | AID 652245 | inhibition, % at 3 µM | shares compounds with GalR3 antag | HEK293 GalR3 CNG cAMP biosensor, membrane potential fluorescence; galR3 fused to GalR1 carboxy tail; challenged with forskolin and galanin at EC90;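 active = inhibition above the primary screen's cutoff, the mean inhibition of all screened compounds plus 3 SD, cut at about 13% in these data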
CNG parental: counter-screen for GalR3 antagonists: nonspecific agonists in parental HEK-CNG cells; shares compounds with GalR3 antag; HEK293-CNG parental cells, cAMP membrane potential fluorescence; normalised: DMSO wells 0%, forskolin wells 100%; activation, % at 3 µM; hit rate 10% among 1,600; in the data active = activation above about 1.3%
Large screens that a line does not name were inactive (follow-up assays come after a bar, where shown). Shown are actives, neighbours in structure and some others; about 1.1% of the full set was active somewhere.

COc1ccccc1Nc1ccc(NC(=O)c2cccc([N+](=O)[O-])c2C)cc1	GalR3 antag 14.0 | GalR3 conf inactive | CNG parental inactive
Cc1c(C(=O)NN)sc(-c2ccccc2)c1C#N	GalR3 antag 15.9 | GalR3 conf inactive | CNG parental inactive
Cc1ccc(C2C3=C(CC(C)(C)CC3=O)N=C3c4ccccc4C(=O)C32)cc1 (stereo unspecified)	GalR3 antag 15 | GalR3 conf 31 | CNG parental inactive
Cc1cc(C#N)c(C)c(SCc2[nH]nc3c2C(c2ccccc2)C(C#N)=C(N)O3)n1 (stereo unspecified)	GalR3 antag 27 | GalR3 conf inactive | CNG parental inactive
CCN(CC(=O)Nc1ccc2c(c1)OCCO2)C(=O)/C=C/c1ccc(F)cc1	GalR3 antag 13 | GalR3 conf 28 | CNG parental 2.4
O=C(Nc1cccc(F)c1)C1CCCN(S(=O)(=O)c2ccc(-n3cnnn3)cc2)C1 (stereo unspecified)	GalR3 antag 14 | GalR3 conf inactive | CNG parental inactive
CCOC(=O)C1CCN(S(=O)(=O)c2ccc3c(c2)CC(C)N3C(=O)C2CC2)CC1 (stereo unspecified)	GalR3 antag 17.2 | GalR3 conf inactive | CNG parental inactive
CCn1c(=O)n2n(c1=O)[C@H]1C[N+](Cc3ccc4c(c3)OCO4)=C(N)NC1=C(C)C2	none (no result: LRH-1 inv ag, SRC2 inh, NCOA1 inh, SRC3 inh, GalR3 antag)
CCc1c(C)nc2ncnn2c1NCCc1ccc(OC)c(OC)c1	none
CCOc1ccc(/C=N/NC(=O)Cn2ccnc2C)cc1	none
Cc1ccccc1-c1cccc2c3c([nH]c12)[C@@H]1C[C@H]2[C@@H](CN1CC3)[C@H](C)ON2C	none (no result: LRH-1 inv ag, NCOA1 inh, SRC3 inh, GalR3 antag)
CCOc1ccc(C2C(C(=O)c3ccc(C)o3)=C(O)C(=O)N2c2nc(C)c(C(=O)OC)s2)cc1 (stereo unspecified)	GalR3 antag 13 | GalR3 conf 15 | CNG parental inactive
Cc1noc(C)c1COC(=O)c1cc(S(=O)(=O)N2CCOCC2)ccc1F	none
COc1ccc(/C=C/C(=O)Nc2ccccc2Cl)cc1S(=O)(=O)N1CCOCC1	GalR3 antag 15.4 | GalR3 conf inactive | CNG parental inactive
COC(=O)C(C(=O)OC)[C@H]1C=C[C@@H](C(=O)NS(=O)(=O)c2ccc(C)cc2)N(C(C)=O)C1	none (no result: LRH-1 inv ag, NCOA1 inh, SRC3 inh, GalR3 antag)
COc1cc(/C=N/n2cnnc2)ccc1OCc1ccc(C)cc1	GalR3 antag 59 | GalR3 conf 44 | CNG parental inactive
Cc1cc(C(=O)Nc2ccc(Cl)cc2)n(-c2ccccc2)n1	none
COc1cc2c(cc1OC)-c1cc(N3CCCc4ccccc43)nc(=O)n1CC2	GalR3 antag 47.1 | GalR3 conf 59.6 | CNG parental inactive
COc1ccc(CNC(=O)C2CCN(C(=O)c3ccc(F)cc3)CC2)cc1OC	none
COc1cc(/C=N/n2nnnc2N)ccc1OCC(N)=O	none (no result: SRC2 inh, GalR3 antag, COUP-TFII inh)
COc1ccc(N=Nc2ccc(O)c3ncccc23)cc1	none
c1ccc(CN=C2CCCc3ccccc3N2)cc1	none
Nc1[nH]c2cc(C(F)(F)F)ccc2c1C(=O)NCc1ccc(F)cc1	none (no result: LRH-1 inv ag, NCOA1 inh, SRC3 inh, GalR3 antag)
O=C(Nc1ccc2c(c1)OCCO2)C1CCC1	none
CCOc1ccc(-c2ccc(SCC)nn2)cc1	none (no result: GalR3 antag) | GalR3 conf inactive | CNG parental inactive
CCOc1cc(/C=C/C(=O)OCC(=O)N(CC)C2CCS(=O)(=O)C2)cc(Cl)c1OC (stereo unspecified)	none
O=C(O)Cc1ccc(C(=O)c2ccccc2)s1	none
C=C(C)CSc1nc2sc(C)c(C)c2c(=O)n1C	none (no result: LRH-1 inv ag, NCOA1 inh, SRC3 inh, GalR3 antag)

Assay outcomes: PubChem, The Scripps Research Institute Molecular Screening Center
